Pf growth 96h: P. falciparum growth inhibition at 96 hour, primary screen for plastid delayed-death inhibitors; P. falciparum luciferase reporter growth, 96 h; Potency, µM (doses to about 28.7 µM), without a hit: at the highest dose activity change, negative = inhibition, actives largely listed as inhibitors; 320,000 compounds, 6.9% hits; AID 504834; also: potency is read from the fitted curve at half-maximal effect; % is scaled to controls: 0 for no effect and ±100 for the full control effect
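Luminescence readout: decreased luciferase signal marks inhibited growth of reporter-expressing P. falciparum in infected red cells (2% hematocrit, 0.05% parasitemia final), exposed to compound two generations (96 h, 37 C, 5% CO2).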
Pf growth 48h: P. falciparum growth inhibition at 48 hours (one generation); P. falciparum luciferase growth in erythrocytes, 48 h; Potency, µM (top dose mostly 28.7 µM), for inactives: at the top dose activity change, negative = inhibition, usual class: inhibitors; 310,000 compounds, 5.9% hits; AID 504832; also: potency is read from the fitted curve at half-maximal effect; % is scaled to controls: 0 for no effect and ±100 for the full control effect
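Luminescence readout; reporter = integrated firefly luciferase in P. falciparum. RBC culture at 2% hematocrit, 0.1% parasitemia final, 37 C/5% CO2; decreased signal taken as growth inhibition.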
Marburg entry inh: Marburg virus entry inhibition; Marburg virus pseudotyped entry inhibition, cell reporter; Potency, µM (series often up to 37.8 µM), without a hit: top-dose activity change, negative = inhibition, actives largely listed as inhibitors; 300,000 compounds, 1.8% hits; calls by dose curve; tested in HEK293 cells; also: potency is read from the fitted curve at half-maximal effect; % is scaled to controls: 0 for no effect and ±100 for the full control effect
Shiga toxin inh: blocks Shiga toxin action in Vero cells. Vero cells, Shiga toxin protein synthesis inhibition reporter. inhibition, % at 38.7 µM. 290,000 compounds, 9.2% hits. AID 2315; in the data active = inhibition mostly above about 28%, no sharp cut-off; inactive = mostly below about 43%; also: 0% is about no effect
Lassa entry inh: inhibitors of Lassa virus binding or cell entry; Lassa virus pseudotype entry inhibition, cell reporter; Potency, µM (top dose mostly 37.9 µM), without a hit: at the highest dose activity change, negative = inhibition, most hits filed as inhibitors; 300,000 compounds, 1.2% hits; AID 540256; calls by dose curve; tested in HEK293 cells; also: potency is read from the fitted curve at half-maximal effect; % is scaled to controls: 0 for no effect and ±100 for the full control effect; nearly all actives have a fitted effect of over 50% in size
CHX counter: counter-screen hit for Shiga toxin inhibitors, cycloheximide. cell reporter, cycloheximide protein synthesis inhibition counterscreen. max response, %. 300,000 compounds, 12% hits; in the data active = max response mostly above about 13%, no sharp cut-off; inactive = mostly below about 14%; also: read at 38.3 µM for the half of the compounds with a filed dose; 0% is about no effect
The depositor's hits bear a star; [ ] = remark or other dose. Only some compounds are listed: those with a hit (about 19% of all), similar ones and a draw of the others. Unless noted, calls follow the shape of the dose curve; as a rule, active = well fitted inhibition curve with a large enough effect; inconclusive = small, poorly fitted or top-dose-only effect, or another doubt; inactive = no such curve, though single readings can be large or run the other way.

For Fc1ccccc1OCCSc1ncnc2nc[nH]c12 the results were Pf growth 96h 4.7µM*, Pf growth 48h 62%, Shiga toxin inh 76* and CHX counter 36*.
`Cc1ccc2c(c1)sc(-c1ccc(N(C)C)cc1)[n+]2C` gave Pf growth 96h inconclusive, Pf growth 48h 0%, Shiga toxin inh active and CHX counter 77*.
Screening Cc1ccc(CNC(=O)c2ccc(OCC3CCCO3)cc2)cc1 (stereo unspecified) returned Pf growth 96h 34%, Pf growth 48h 0%, Marburg entry inh 12%, Shiga toxin inh 16, Lassa entry inh 8% and CHX counter 15*.
For CCOc1ccc2nc(N3CCCC(C(=O)NCc4ccccc4Cl)C3)sc2c1 (stereo unspecified) the results were Marburg entry inh 1%[46.1 µM].
O=S(=O)(NCc1cccnc1)c1ccc(Cl)s1 was read as Pf growth 96h 6%, Pf growth 48h -2%, Marburg entry inh -7%, Shiga toxin inh -9, Lassa entry inh 8% and CHX counter -4.
Screening N#Cc1nc(-c2ccc(OCc3ccc(Cl)cc3)cc2)oc1N1CCC(C(N)=O)CC1 returned Pf growth 96h 0%, Marburg entry inh -6%, Shiga toxin inh -14, Lassa entry inh 1% and CHX counter -2.
Screening COc1ccc(CN(C)S(=O)(=O)c2c(C)noc2C)cc1OC returned Pf growth 96h 8%, Pf growth 48h 0%, Marburg entry inh 18% and Lassa entry inh -11%.
Cc1onc(C(=O)N2CCN(Cc3ccccc3)CC2)c1[N+](=O)[O-] was read as Pf growth 96h 15µM*, Pf growth 48h -16%, Marburg entry inh 12%, Shiga toxin inh -22, Lassa entry inh -4% and CHX counter -4.
O=C(NCc1ccncc1)c1cn(-c2ccccc2)nc1-c1cccnc1 was read as Pf growth 96h inconclusive, Pf growth 48h 15µM*, Shiga toxin inh -9 and CHX counter -5.
`O=C(COC(=O)c1sc2cc(Cl)ccc2c1Cl)Nc1ncc(Cl)cc1Cl` gave Pf growth 96h 18%, Pf growth 48h 28%, Shiga toxin inh -3 and CHX counter -1.
Cc1ccc(SCc2nc3ncccn3c2Br)cc1 was read as Pf growth 96h -5%, Pf growth 48h -18%, Marburg entry inh inconclusive, Shiga toxin inh 37, Lassa entry inh -1%[46.1 µM] and CHX counter 28*.
For Cc1cc(Cl)ccc1OCC(=O)NNC(=O)C1CCN(c2ncnc3sc(C)c(C)c23)CC1 the results were Pf growth 96h -1% and Pf growth 48h -23%.
`Oc1ccc(-c2csc(-c3cccnc3)n2)c(O)c1` gave Pf growth 96h inconclusive, Pf growth 48h 129%, Marburg entry inh inconclusive, Shiga toxin inh 111*, Lassa entry inh -24% and CHX counter 35*.
Screening COc1cc(NC(=O)c2ccc(Cl)cc2)c(OC)cc1NC(=O)CN1CCCCC1 returned Pf growth 96h -16%, Pf growth 48h -18%, Marburg entry inh -27%[46.1 µM], Shiga toxin inh 14, Lassa entry inh -22% and CHX counter 21.
Screening N#CCc1ccc(NC(=O)/C=C/c2ccc([N+](=O)[O-])o2)cc1 returned Pf growth 96h -1%, Pf growth 48h -23%, Marburg entry inh inconclusive, Shiga toxin inh 56*, Lassa entry inh 7.9µM* and CHX counter 37*.
`Cc1cccnc1NC(=S)NC(=O)c1cncc(Br)c1` gave Pf growth 96h 48%, Pf growth 48h 37%, Marburg entry inh -22%, Shiga toxin inh 91*, Lassa entry inh 8% and CHX counter 35*.
For Cn1cccc1CC(=O)NNC(=S)Nc1ccccc1Cl the results were Pf growth 96h 11%, Pf growth 48h 21%, Marburg entry inh 2%[46.1 µM], Shiga toxin inh 26, Lassa entry inh 17%[46.1 µM] and CHX counter 22.
CCOC(=O)c1c(-c2ccc(C)o2)csc1NC(=O)COC(=O)c1ccc(NC(N)=O)cc1 was read as Pf growth 48h 8.3µM*, Marburg entry inh inconclusive, Shiga toxin inh -16, Lassa entry inh -15% and CHX counter -6.
Screening CN(C)c1ccc(N=Nc2ccc(S(N)(=O)=O)cc2)cc1 returned Pf growth 96h -25%, Pf growth 48h 51%, Marburg entry inh -2%[46.1 µM], Shiga toxin inh 89* and CHX counter 52*.
Screening Cc1ccc(-n2c(C)cc(C(=O)OCC(=O)N(C)C3CCS(=O)(=O)C3)c2C)cc1 (stereo unspecified) returned Pf growth 96h 42%, Pf growth 48h 1.7µM*, Marburg entry inh inconclusive, Shiga toxin inh 17, Lassa entry inh -2% and CHX counter 10.
Screening CCOC(=O)c1c(C(=O)OCC)c2c3ccccc3cc(C)n2c1C(=O)OC returned Marburg entry inh 1%[14.2 µM].
`COc1ccc(C(=O)C[n+]2ccc(-c3nnc4n3CCCCC4)cc2)cc1` gave Pf growth 96h 8%, Pf growth 48h 10%, Marburg entry inh 2%[46.1 µM], Shiga toxin inh 4, Lassa entry inh 25%[46.1 µM] and CHX counter 9.
Screening O=C(Nc1nc(-c2ccc(Cl)s2)cs1)c1ccco1 returned Pf growth 96h 60%, Pf growth 48h 41%, Marburg entry inh inconclusive, Shiga toxin inh 81* and CHX counter 56*.
COc1ccc(NC(=O)CSc2nc3cc(OC)c(OC)cc3c3nc(-c4ccccc4)nn23)cc1Cl was read as Marburg entry inh -5%[46.1 µM] and Lassa entry inh 7%[46.1 µM].
Screening CCCn1c2ccccc2c2nnc(SC(CC)C(=O)Nc3sc4c(c3C#N)CCCC4)nc21 (stereo unspecified) returned Pf growth 48h -28%, Marburg entry inh inconclusive, Shiga toxin inh 19, Lassa entry inh 0% and CHX counter 0.
`COc1ccc(NC(=O)c2ccc(-c3ccc(-c4noc(C)n4)cc3C)cc2)cc1OCCN(C)C` gave Shiga toxin inh -11 and CHX counter -4.
Screening COc1ccc(-c2cc(C(=O)NC3CCCC3)no2)cc1OC returned Pf growth 96h inconclusive, Pf growth 48h 55%, Marburg entry inh 8%, Shiga toxin inh 26*, Lassa entry inh 4% and CHX counter 24*.
`COc1ccc(-c2csc(-n3ncc(C(=O)O)c3C(F)(F)F)n2)cc1` gave Pf growth 96h 40%, Pf growth 48h 15%[0.00184 µM], Shiga toxin inh 135* and CHX counter 74*.
